In PubChem BioAssay (NCI):
Compounds without any hit were thinned out: in the full panel of roughly 79,000, 15% have a hit. Values without a mark were called inactive. Activity calls are given as the source filed them. Rule as the data show it: active = growth inhibition above about 70%; inactive = the rest.

Assay: NCI Yeast Anticancer Drug Screen. Data for the rad18 strain (AID 177)
Settings: S. cerevisiae rad18 mutant growth inhibition, stronger effect = higher value
Protocol: Growth inhibition of yeast strains with defined genetic alterations is measured as a screen for potential anti-cancer activity. Selected strains with alterations in DNA damage repair or cell cycle control were exposed to compounds and growth inhibition was measured relative to vehicle treated controls. The strain used in this assay is rad18

Cc1cc(C)c2[s+]snc2c1
growth inhibition (at 1.2 µM): 7% | growth inhibition (at 3.7 µM): 9% | growth inhibition (at 11.0 µM): 6% | growth inhibition (at 33.0 µM): 27% | growth inhibition (at 100.0 µM): 49%

CC(C)(Br)C(=O)/C=C/c1ccccc1
growth inhibition (at 1.2 µM): 94% (active) | growth inhibition (at 3.7 µM): 95% (active) | growth inhibition (at 11.0 µM): 96% (active) | growth inhibition (at 33.0 µM): 96% (active) | growth inhibition (at 100.0 µM): 97% (active)

COC1=CCC23C(=O)C=CC(=O)C2(C1)C(=O)c1ccccc1C3=O (stereo not given)
growth inhibition (at 1.2 µM): -21% | growth inhibition (at 3.7 µM): -20% | growth inhibition (at 11.0 µM): 32% | growth inhibition (at 33.0 µM): 44% | growth inhibition (at 100.0 µM): 83% (active)

C1=CCN([B-](c2ccccc2)[C+]2CCCCC2)C=C1
growth inhibition (at 1.2 µM): 0% | growth inhibition (at 3.7 µM): 0% | growth inhibition (at 11.0 µM): 2% | growth inhibition (at 33.0 µM): 75% (active) | growth inhibition (at 100.0 µM): 98% (active)

COC(=O)C(=O)c1c(-c2ccc(Cl)c(Cl)c2)[nH]c2[nH]n(-c3ccccc3)c(=O)c2c1=O
growth inhibition (at 1.2 µM): -3% | growth inhibition (at 3.7 µM): -2% | growth inhibition (at 11.0 µM): 3% | growth inhibition (at 33.0 µM): 49% | growth inhibition (at 100.0 µM): 77% (active)

CCCCCCCCNCCCCCCCC
growth inhibition (at 1.2 µM): 14% | growth inhibition (at 3.7 µM): 38% | growth inhibition (at 11.0 µM): 91% (active) | growth inhibition (at 33.0 µM): 99% (active) | growth inhibition (at 100.0 µM): 95% (active)

CC1(C)CC(=O)C(C=NC(=S)C(N)=S)=C(O)C1
growth inhibition (at 1.2 µM): -8% | growth inhibition (at 3.7 µM): -4% | growth inhibition (at 11.0 µM): -15% | growth inhibition (at 33.0 µM): -1% | growth inhibition (at 100.0 µM): 70% (active)

CO[C@@]1([C@@H](Cl)c2ccccc2)C(=O)N(C)/C(=C\c2ccccc2)C(=O)N1C
growth inhibition (at 1.2 µM): 0% | growth inhibition (at 3.7 µM): 0% | growth inhibition (at 11.0 µM): -1% | growth inhibition (at 33.0 µM): 4% | growth inhibition (at 100.0 µM): 9%
